The text below walks through data of PubChem BioAssay (NCATS).

Activity calls are given as the source filed them. Calls follow the shape of the dose curve; as a rule, active = well fitted curve in the direction sought with a large enough effect; inconclusive = small, poorly fitted or top-dose-only effect, or effect the other way, or another doubt; inactive = no such curve, though single readings can be large or run the other way.

This experiment can be described thus: qHTS for inhibitors of adenylyl cyclases using a fission yeast platform: a pilot screen against the NCATS LOPAC library (AID 1347410). The note with it: S. pombe CHP2027, fbp1-GFP fluorescence, 18 h, yeast expressing mammalian AC9 and human GNAS; series mostly up to 57.5 µM. The text has this:
PI: Charles S. Hoffman Ph.D
Boston College, 140 Commonwealth Ave., Chestnut Hill, MA
Assay Development and Screening Technology Laboratory (ADST)
National Center for Advancing Translational Sciences (NCATS), Rockville, MD
National Institute of Health (NIH), Bethesda, Maryland
The fission yeast Schizosaccharomyces pombe uses a cAMP signaling pathway to link glucose-sensing to Protein Kinase A activity in order to regulate cell growth, sexual development, gluconeogenesis, and exit from stationary phase. Here, we describe the successful functional expression of all ten mammalian adenylyl cyclase (AC) genes, along with the human GNAS G-alpha gene in this organism. By measuring expression of a PKA-repressed fbp1-GFP reporter together with direct measurements of intracellular cAMP levels, one can detect both basal AC activity from all ten AC genes as well as GNAS-stimulated activity from eight of the nine transmembrane ACs (tmACs; AC2-AC9).
Further confirmation and validation of active compounds lead to the identification of diphenyleneiodonium chloride (DPI) as an inhibitor of basal AC activity. This fluorescence based fbp1-GFP-GNAS screening technology could facilitate the development of therapeutic compounds that target GNAS or the ACs, an area in which there is significant unmet need.
The gain-of-signal output is not substantially affected by cytotoxic compounds within the library.
Getz RA, et al., A fission yeast platform for heterologous expression of mammalian adenylyl cyclases and high throughput screening, Cellular Signaling, 2019, 60: 114-121. doi.org/10.1016/j.cellsig.2019.04.010.
PROTOCOL TABLE (as described by Inglese J, Shamu CE and Guy RK. 2007)
SEQUENCE No. (e.g., 1, 2, 3, etc.); […] (e.g., Cells, Incubation, Reagent, etc.); VALUE; DESCRIPTION.
1; Dispense growth medium; 2 uL; black, clear bottom, low base, 1536-well Aurora assay plate.
2; Compounds and control; 23 nL; Kalypsis pin tool (Wako USA) equipped with a 1536-well pin head to transfer to the assay plates.
3; Dispense yeast cells; 2 uL; CHP2027 cells.
4; Incubation; 18 hours (dark at 30C); Non-humidified microbial incubator.
5; Detector; 425V; Fluorescence; laser scanning cytometry.
NOTES (numbers refer to Sequence numbers above)
1. S. pombe growth medium EMM containing histidine, lysine, and uracil was initially dispensed into the assay plate to avoid yeast contamination using a Multidrop Combi dispenser (Thermo Fisher Scientific).
2. 10 mM stock solution of DPI (Sigma-Aldrich D2926) dissolved in DMSO was used as a 16-point dose response positive control, while 1.11 mM DPI stock solution was used as a single point max response positive control. Solvent DMSO was used as the negative control. Control DPI was transferred as a single-dose (column 3; rows 1-32; 1.11 mM stock), and multi-dose (column 4; rows 1-32; 10mM stock; 1:1.5 dilution; 16pnt titration) positive controls. Vehicle control DMSO was pinned into column 1-2, rows 1-32. Lopac compounds were pinned into columns 5-48 resulting to a final concentration range 57 µM to 78.4 nMControl DPI stock (10 mM) was prepared by dissolving 10 mg in 3.18 mL DMSO; while 1.11 mM DPI stock was prepared by mixing 100 uL of 10 mM DPI with 800 uL DMSO. To create the control plates, we initially start with a 384-well compound working plate. With a repeater pipette, (a.) 16 uL/well of 1.11 mM DPI was added to column 3; (b.) 16 uL/well of DMSO was added into rows 2-16 of column 4; (c.) 50 uL/well of DPI added to rows 1 and 2 of column 4; (d.) 32 uL serial dilution (two-thirds-fold) from rows 2 to 16 of column 4 with manual pipette. From the 384-well compound working plate, 7 uL of respective control compound was transferred to respective columns of the 1536-well compound plate using a multichannel pipette.
3. S. pombe CHP2027 (AC9-GNAS-PDE4D2) expressing fbp1-GFP cells were grown at 30C in EMM medium containing histidine, lysine, and uracil. […]
For the molecule `O=Nc1c(-c2c(O)[nH]c3ccccc23)[nH]c2ccccc12`, the molecule was classed as inactive.

For the molecule `Nc1c(S(=O)(=O)O)cc(Nc2ccc(Nc3nc(Cl)nc(Nc4ccc(S(=O)(=O)O)cc4)n3)c(S(=O)(=O)O)c2)c2c1C(=O)c1ccccc1C2=O`, the outcome was inactive. Under `Cc1cccc(/C=C/c2ccccc2)n1` stands “inactive”; under `C/C=C/CC(C)C(O)C1C(=O)NC(CC)C(=O)N(C)CC(=O)N(C)C(CC(C)C)C(=O)NC(C(C)C)C(=O)N(C)C(CC(C)C)C(=O)NC(C)C(=O)NC(C)C(=O)N(C)C(CC(C)C)C(=O)N(C)C(CC(C)C)C(=O)N(C)C(C(C)C)C(=O)N1C` (stereo not drawn), “inactive”. For the molecule `O=C1c2ccccc2C(=O)c2c(NCCc3ccc(O)cc3)ccc(NCCc3ccc(O)cc3)c21`, the result was inactive. With `S=C(Nc1ccccc1)Nc1nccs1`, the outcome was inactive.

Regarding `CCc1ccc(/C=C2/SC(=S)NC2=O)cc1`, the molecule was called inactive.

Regarding `C[C@H](Cc1ccccc1)Nc1ncnc2c1ncn2[C@@H]1O[C@H](CO)[C@@H](O)[C@H]1O`, the molecule was called inactive. For the molecule `N.N.O=C(O)C1(C(=O)O)CCC1.[Pt+2]`, the molecule was called inactive.

As to `N#C/C(=C\c1ccc(O)c(O)c1)C(=O)Nc1ccccc1`, the molecule was called inactive. Under `CC[N+](CC)(CC)CC` stands “inactive”; under `Oc1cc2c(c(Cl)c1O)CCNCC2c1ccccc1` (stereo not drawn), “inactive”; under `CN1C2CCCC1CC(NC(=O)c1nn(C)c3ccccc13)C2` (stereo not drawn), “inactive”.
